Data taken from PubChem BioAssay.
Active and inactive are the calls of the source.

Experiment: E. coli acrAB mutant growth effects, primary screen, E. coli filamentation inducers, strain DRC39, OD650, 48 h (AID 1179);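 also: screen aims at cell division blockers that make cells filament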
Details: E. coli DRC39 delta-acrAB growth, higher = more signal, called active from +8 up or from −8 down

z-score, inactive:
O=C1NC(=O)C2C1C=CC(C(O)c1cc(C(F)(F)F)cc(C(F)(F)F)c1)N2Nc1ccccn1 (stereo not given) -1.42, C=C(/C(=C/C[C@H](OC(C)=O)c1ccccc1OCCO)c1cnc2ccccc2c1)C(C)C -0.622, COC(=O)[C@H](Cc1ccccc1)N1CC2=C[C@@H](C3CC3)n3c(=O)n(C)c(=O)n3[C@H]2[C@@H]1[C@@H](O)Cc1ccccc1 -0.228, CC(=O)n1cc(C(O)C2C=CC3C(=O)N(c4ccccc4)C(=O)C3N2Nc2ccc([N+](=O)[O-])cc2)c2ccccc21 (stereo not given) -0.885, CN1C=C(C(=O)OCCS(C)(=O)=O)C(C(=O)OCCS(C)(=O)=O)=CC(c2ccc(CO)cc2)=CC1C1CC1 (stereo not given) 0.63, COC(=O)[C@]1(CCC(=O)OC(C)(C)C)N=C(c2ccc(OCCCO)cc2)O[C@@H]1c1ccccc1CN=[N+]=[N-] -0.721, C=CCNC(=O)[C@@H]1[C@H]2C(=O)O[C@H](c3ccccc3)[C@H](c3ccccc3)N2[C@H](c2ccc(OCCO)cc2)[C@@]12C(=O)Nc1ccc(C#CCC(C(=O)OC)C(=O)OC)cc12 0.286, COC(=O)C(CC#Cc1ccc2c(c1)[C@]1(C(=O)N2)[C@H](c2ccc(OCCO)cc2)N2[C@H](c3ccccc3)[C@H](c3ccccc3)OC(=O)[C@H]2[C@@H]1C(=O)N1CCc2cc(OC)c(OC)cc2C1)C(=O)OC -0.182, NC(=O)N1C(=O)C2C(C1=O)C1C=C(c3ccc(CO)cc3)C2C(c2cccs2)N1Cc1cccc(OC(F)(F)F)c1 (stereo not given) -4.66, C=CCC(OC(C)=O)[C@@H]1[C@@H](N(Cc2ccc(-c3ccccc3)cc2)C(=O)c2cccc3ccccc23)c2cc(OCCCO)ccc2N1C(=O)c1ccc(-c2ccccc2)cc1 (stereo not given in full) 0.734, COc1cc(NN2C(C(O)c3ccco3)C=CC3C(=O)N(c4ccccc4)C(=O)C32)cc(OC)c1OC (stereo not given) -1.32, CC(C)[Si]1(C(C)C)O[C@@H](c2ccccc2)c2cc(-c3ccc(-c4ccc(Cl)c(Cl)c4)o3)nc(-c3ccccc3)c21 -0.221, CCOC(=O)C[C@H]1[C@H](OC(=O)c2ccc(C(=O)c3ccccc3)cc2)[C@@H](NC(=O)c2ccc3ccccc3n2)c2cc(OCCCO)ccc2N1C(=O)c1ccccc1 -0.211, CC(C)C(O)C1C=CC2C(=O)NC(=O)C2N1Nc1ccc(Cl)cc1Cl (stereo not given) -0.527, COc1ccc(C#Cc2ccc3c(c2)[C@]2(C(=O)N3)[C@H](C(=O)Nc3nc4ccccc4s3)[C@H]3C(=O)O[C@H](c4ccccc4)[C@H](c4ccccc4)N3[C@@H]2c2ccc(O)cc2)cc1 -0.0528, COC(=O)[C@@]1(Cc2ccccc2)N=C(c2ccc(OCCCO)cc2)O[C@H]1c1ccccc1 0.608, [N-]=[N+]=Nc1ccccc1[C@H]1OC(c2ccc(OCCCO)cc2)=N[C@@]1(CCS(=O)(=O)c1ccccc1)C(N)=O -0.319, O=C1C[C@@](C(=O)NC2CC2)(c2ccc([N+](=O)[O-])cc2)[C@@H](c2ccc(CO)cc2I)N1C1CCCCC1 -0.528, COc1cc2c(cc1OC)CN(C(=O)[C@H]1[C@@H]3C(=O)O[C@@H](c4ccccc4)[C@@H](c4ccccc4)N3[C@@H](c3ccc(O)cc3)[C@]13C(=O)Nc1ccccc13)CC2 -0.144, O=C1O[C@H](c2ccccc2)[C@H](c2ccccc2)N2[C@H]1[C@@H](C(=O)N1CCCCCCC1)[C@]1(C(=O)Nc3ccc(C#CC4=CCCCC4)cc31)[C@H]2c1ccc(OCCO)cc1 0.286, COC(=O)[C@@]1(CCC(=O)OC(C)(C)C)N=C(c2ccc(OCCCO)cc2)O[C@H]1c1ccccc1N=[N+]=[N-] -0.903, O=C1C2C=CC(C(O)c3cc(C(F)(F)F)cc(C(F)(F)F)c3)N(n3cnnc3)C2C(=O)N1Cc1ccccc1 (stereo not given) 0.589, CCCCCN1CC=CC23O[C@@H]4C=CCCOC(=O)C4[C@H]2C(=O)N(CCCCCO)[C@@H]3C1=O (stereo not given in full) 0.67, COc1ccc([Si](C)(C)[C@@H]2[C@@H](CCO)O[C@]3(C(=O)N(Cc4ccc(N(C=O)c5ccccc5)cc4)c4ccccc43)[C@H]2C)cc1 -0.339, C=CCOC(=O)[C@H]1[C@@H]2C(=O)O[C@@H](c3ccccc3)[C@@H](c3ccccc3)N2[C@@H](c2ccc(OCCOC(=O)[C@H]3C[C@H]4C(=O)N[C@@H](CCCCNC(C)=O)C(=O)N4[C@H]3c3cccc(OCCO)c3)cc2)[C@]12C(=O)Nc1ccccc12 -0.581, [N-]=[N+]=NCc1ccccc1C[C@]1(C(N)=O)COC(c2ccc(OCCCO)cc2)=N1 1.87, C=C(CC1([C@@H](NP(=O)(c2ccccc2)c2ccccc2)[C@H]2C[C@@H]2CCCC)CC1)c1ccccc1 -0.821, CC[C@@H]1C=C(C(=O)O)[C@H](c2ccc(Br)cc2)N1S(=O)(=O)c1ccc(C)cc1 0.295, C=C(CCCC)/C(=C/C[C@H](OC(C)=O)c1ccccc1OCCO)c1cc(C(=O)OC)ccc1OC 0.257, COC(=O)[C@@]1(Cc2ccc(OC)cc2)[C@H]2c3cc(C(=O)N(C)C)n(C)c3C[C@H]2CN1C(=O)c1ccccc1 -1.28, CN(C)CCCCCCNC(=O)[C@H]1C[C@H]2C(=O)N[C@@H](CCCCN)C(=O)N2[C@H]1c1cccc(OCCO)c1 -0.02, NC(=O)NCC#Cc1ccc2c(c1)[C@]1(C(=O)N2)[C@H](c2ccccc2OCCO)N2[C@H](c3ccccc3)[C@H](c3ccccc3)OC(=O)[C@H]2[C@@H]1C(=O)Nc1nc2ccccc2s1 0.24, CC1CC/C=C\[C@H]2OC34C=CCN(C(C)(C)C)C(=O)[C@H]3N(CCO)C(=O)[C@@H]4C2C(=O)O1 (stereo not given in full) -0.519, C=C(COC)/C(=C/C[C@H](OC(C)=O)c1ccc(CO)o1)c1cc(C(=O)OC)ccc1OC -0.816, CNS(=O)(=O)c1ccc(C)cc1 0.774
